Screening data as filed in PubChem.
This is a sample that favours compounds with a hit; in the whole collection about 7.9% have one here.
SW480 rereplic: DNA re-replication induction in SW480 cells; SW480 DNA re-replication, Hoechst DNA content imaging, 48 h; Potency, µM (highest dose often 46.1 µM), without a hit: at the top dose re-replication activation, most hits filed as activators; hit rate 1.8% among 340,000; AID 624297; further: % of control where 0% means no effect; nearly all actives have a fitted effect of over 55% in size
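Readout is total intensity of Hoechst-stained nuclei, excited at 405 nm and collected at 500-530 nm. Compound treatment lasted 48 hr at 37 C in 5% CO2 before staining.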
KB-V1 MDR tox: kills drug-selected multidrug resistant KB-V1 cells; KB-V1 MDR cells viability, CellTiter-Glo, 72 h; Potency, µM (top dose mostly 46.1 µM), actives largely listed as cytotoxic; hit rate 3.4% among 400,000; further: on the % scale 0 is the no-effect control and ±100 the full control effect; nearly all actives have a fitted effect of over 60% in size
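KB-V1 cells (P-gp-expressing MDR subline of KB-3-1) in phenol-red-free DMEM with 10% FBS were exposed to library compounds over a concentration series for 72 h at 37 degrees C. Viability read by CellTiter-Glo luminescence; concentration-effect curves fitted after normalization.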
HT1080 IDH1KD tx: kills HT-1080 cells with IDH1 knockdown. HT-1080 IDH1 knockdown viability, ATP luminescence, 48 h. Potency, µM (titrated, usually from 46.1 µM), without a hit: at the top dose activity, negative = toxicity, most hits filed as cytotoxic. hit rate 2% among 360,000. AID 686971;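 further: 0% = DMSO wells and -100% = cell-free medium wells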
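Assay cells: HT-1080 with IDH1 knockdown, 750 per well, RPMI/5% FBS. Exposure: 48 h at 37 °C following 2 h pre-incubation. Read: CellTiter-Glo luminescence; fitted concentration-response, curve class assigned.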
HT1080NT lethal: kills 2HG-producing HT-1080-NT fibrosarcoma cells. Potency, µM (top dose mostly 46.1 µM), inactives show at the highest dose activity, negative = less viability, hits mostly cytotoxic. hit rate 1.6% among 360,000. HT-1080-NT fibrosarcoma viability, CellTiter-Glo ATP luminescence, 48 h;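 further: NT is the 2HG producing partner of a matched IDH1 knockdown line; 0% = DMSO-treated cells and -100% = media-only wells without cells; nearly all actives have a fitted effect of over 55% in size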
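Viability by CellTiter-Glo luminescence after 48 h compound exposure at 37C of HT-1080-NT cells (750/well, RPMI, 5% FBS). % activity scaled between DMSO wells and medium-only wells, then curve-fitted and categorized by curve class.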
KB-3-1 tox: KB-3-1 parental cell cytotoxicity; KB-3-1 viability, CellTiter-Glo ATP luminescence, 72 h; Potency, µM (titrated, usually from 46.1 µM), most hits filed as cytotoxic; hit rate 1.4% among 400,000; further: on the % scale 0 is the no-effect control and ±100 the full control effect; nearly all actives have a fitted effect of over 60% in size
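Here the drug-naive KB-3-1 line serves as comparator for MDR sub-line selectivity; cells received compound titrations, 72 h at 37 °C, then CellTiter-Glo readout.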
MCF10A rerep: inducers of DNA re-replication in MCF 10A breast cells | MCF 10A DNA re-replication, Hoechst nuclear intensity, 48 h | Potency, µM (series often up to 46.1 µM), for the others: top-dose activity, positive = re-replication, usual class: activators | hit rate 2.9% among 350,000 | AID 624296; further: % of control where 0% means no effect; nearly all actives have a fitted effect of over 50% in size
* = called active by the depositor; i = inactive; ? = inconclusive; / = no result given; ! = not confirmed by another sample; [ ] = remark or other dose. The call rests on the fitted dose curve; in most records, active means well fitted curve in the direction sought with a large enough effect; inconclusive means small, poorly fitted or top-dose-only effect, or another doubt; inactive means no such curve, though single readings can be large; an effect the other way counts as inactive or inconclusive. Potency means the concentration at half of the fitted maximal effect.

SMILES | SW480 rereplic | KB-V1 MDR tox | HT1080 IDH1KD tx | HT1080NT lethal | KB-3-1 tox | MCF10A rerep
CCOC(=O)C(=CNc1cc(C)ccc1C)C(=O)OCC | -3% | 13µM* | 14% | 1% | i | 9%
CCOc1cccc(=O)c2c(C)n(Cc3ccco3)c(C)c12 | -6% | i | 1% | 5% | i | -1%
Cc1ccc(S(=O)(=O)N2CCOCC2)cc1NC(=O)CSc1nc2ccccc2c(=O)n1Cc1ccccc1 | -1% | 8.2µM* | -3% | 0% | i | 9%
CCc1ccc(-c2cc(C)no2)cc1S(=O)(=O)N1CCN(c2ccc(F)cc2)CC1 | ? | 12µM* | -23% | -10% | ? | 23%
COc1ccc(S[C@@H](CCN2CC[C@H](NC(=O)OCc3ccccc3)CCC2=O)c2ccccc2)cc1 | ? | ? | ? | ? | 13µM*! | ?
CCCn1c(N)c(Sc2ccccc2)c(=O)n(CCC)c1=O | -3% | 13µM* | -5% | 6% | i | -9%
CCOC(=O)N1CCN(C(=O)CCc2ccc(S(=O)(=O)NCCc3ccccc3)cc2)CC1 | -8% | 16µM* | -18% | -8% | i | 1%
Cc1[nH]c2ccccc2c1C(=O)CN(C)c1ccccc1 | / | i | / | / | ? | /
COc1cc(/C=C/C(=O)OCC(=O)NC(=O)NC(C)(C)C)ccc1OCC#N | 1% | ? | 2% | -1% | i | 1%
O=C(N/N=C/c1ccc(Cl)cc1Cl)c1cccc(F)c1 | 13% | i | ? | ? | i | 1%
CN(CCOc1ccc(Cl)cc1)C(=O)c1cc(-c2ccco2)nc2ccccc12 | -28% | 16µM* | -14% | -5% | i | ?
O=C(N/N=C/c1ccccc1OC(=O)c1ccc2c(c1)OCO2)c1ccccc1 | ? | i | -19% | -2% | i | 21µM*
CC(NS(=O)(=O)OCC(Cl)(Cl)Cl)c1ccc(C(C)(C)C)cc1 (stereo not given) | 0% | ? | 29µM* | ? | i | ?
CCNC(=S)NNC(=O)c1cc(-c2ccc(OC)cc2)nc2ccccc12 | / | 9.2µM* | 18µM* | 10µM* | ? | 14%
C=Cc1ccc(Cn2c(C)c(C(=O)NCc3cccc(C)c3)sc2=O)cc1 | / | ? | ? | -21% | i | /
COc1ccc(Nc2nc(N3CCCCC3)c3ccccc3n2)cc1 | 7% | 21µM* | ? | -25% | ? | 19%
COc1ccc(/C=N/Nc2cc(C)nc3c(C)cccc23)cc1 | 26µM* | i | ? | ? | ? | 18µM*
CCN1CCN(c2ccc(NC(=O)c3cccc(OCc4ccccc4)c3)cc2)CC1 | ? | ? | ? | -24% | ? | ?
O=C(CCNC(=O)c1ccccc1)NCCCc1ccccc1 | 4% | i | -5% | 3% | i | -4%
COc1ccc2nc(SCC(=O)N3CCCCC3)c(C#N)cc2c1 | -41% | i | -1% | -2% | i | 3%
CCC(C)(C)c1ccc(OCCCC[n+]2cccc(C)c2)c(C(C)(C)CC)c1 | ? | i | 4.1µM* | 6.5µM* | 3.3µM* | ?
Cc1cc(C)c(S(=O)(=O)N2C[C@H]3CON(C)[C@H]3C[C@H]2c2ccc(N3CCCCC3)cc2)c(C)c1 | / | i | -21% | -4% | i | /
COc1ccc(-c2ccc(F)cc2)cc1[C@H]1[C@H]2C=CC[C@@H](C)[C@@H]2C(=O)N1Cc1ccccc1 | -7%[9.22 µM] | ? | ? | ? | ? | 21µM*
CCn1c(N2CCN(S(=O)(=O)c3ccccc3C(F)(F)F)CC2)nc2ccccc21 | 11% | 18µM* | -26% | ? | i | ?
CN=C1S/C(=C\c2ccc(Cl)cc2)C(=O)N1C | 23µM* | i | 13% | 12% | i | ?
SMILES | SW480 rereplic | KB-V1 MDR tox | HT1080 IDH1KD tx | HT1080NT lethal | KB-3-1 tox | MCF10A rerep
OC(CNCc1ccco1)Cn1c2ccccc2c2ccccc21 (stereo not given) | ? | i | -29% | -21% | i | 429%[0.0737 µM]
O=C(/C(=C/O)N=Nc1ccccc1)c1cccs1 | 3% | i | ? | 16µM* | i | 13%
O=C(CN(Cc1ccc(F)cc1)C(=O)c1csnn1)NCc1ccc2c(c1)OCO2 | 1% | ? | -2% | -11% | i | -3%
Cc1ccc(NC(=O)c2ccc([N+](=O)[O-])o2)c(C)c1 | ? | ? | ? | -1% | ? | ?
COc1cc2c(cc1OC)C(C)N(C(=O)c1cc3ccccc3o1)CC2 (stereo not given) | 11% | i | 5.6µM* | ? | i | 3%
Cn1c(C(=O)Nc2ccc3c(c2)OCCO3)cc2sccc21 | 9% | 15µM* | -20% | -15% | i | -1%
Cc1ccc(-c2nc3cc(C)ccc3o2)cc1 | -1% | i | 2% | 3% | i | 2%
O=c1oc2ccccc2cc1-c1nnc(NCc2ccco2)s1 | 13µM* | ? | -1% | 4% | ? | 9.2µM*
O=C(CC(=O)c1ccncc1)c1ccccc1 | -7% | 18µM* | -2% | 4% | i | -3%
CC1CCN(C(=O)COC(=O)c2cccc(S(=O)(=O)N(C)c3ccccc3)c2)CC1 | -6% | 21µM* | 2% | 2% | i | ?
COc1ccc(-c2cc(C(F)F)n3ncc(C(=O)N4CCCc5ccccc54)c3n2)cc1 | -10% | i | 13% | 13% | i | 5%
N#CNC(=Nc1ccccc1)SCc1ccc(C(=O)O)cc1 | 1% | i | -4% | 18% | i | ?
Cc1cc(C[n+]2cc(Br)ccc2N)c2ncccc2c1 | 8% | i | ? | -7% | i | 8%
N#CC(C#N)=C1C=CC=CN1/C(=C\c1ccco1)C(=O)c1ccc(Cl)cc1 | 2.6µM* | i | ? | ? | i | 1.6µM*
O=C1C(=C(c2ccccc2)c2ccccc2)Nc2ccccc21 | 8% | ? | ? | ? | ? | 20%
CCn1c(/C=C/c2c(C)[nH]c3ccccc23)nc2ccccc2c1=O | ? | i | -1% | -2% | i | ?
COc1ccccc1-n1cnc2cc(NCc3ccco3)ccc21 | 1.5µM* | 2.6µM* | ? | 5.2µM* | 0.58µM* | 2.1µM*
O=C(CN1C(=O)NC(Cc2c[nH]c3ccccc23)C1=O)Nc1cccc(S(=O)(=O)N2CCCCCC2)c1 (stereo not given) | 16% | i | ? | ? | ? | 49%
CCOc1ccccc1CN1CCN(Cc2ccc(C)o2)C(CCO)C1 (stereo not given) | 6% | i | 0% | 0% | i | 9%
